Among all 5,500 compounds or so, about 2,000 (36%) were called active. About 18% were inconclusive and are not listed. Rule as the data show it: active = normalized growth mostly below about 0.91 (no sharp cut-off); inconclusive = no clear call, values can overlap the other calls; inactive = mostly above about 0.92. The list shows a part of the results.
Experiment: chemical genetic growth profiling, strain panel (AID 1159580);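 also: tested at 20 µM; growth read once vehicle control cultures reached saturation at 30 °C; 1 = growth at the plate median or of vehicle wells; lower values mean less growth of the strain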
Details: S. cerevisiae deletion strains, growth OD

Measured: normalized growth

C=Cc1c2[nH]c(c1C)Cc1[nH]c(c(C)c1C=C)C=C1N=C(C=c3[nH]c(c(C)c3CCC(=O)O)=C2)C(CCC(=O)O)=C1C
inactive: locus YAL013W, strain DEP1, active compounds read low 0.99 | locus YAL040C, strain CLN3, active compounds read low 0.989 | locus YCL061C, strain MRC1 (second series), active compounds read low 1.01 | locus YDR363W, strain ESC2, active compounds read low 1.05 | locus YER002W, strain NOP16, active compounds read low 0.987 | locus YGR078C, strain PAC10, active compounds read low 1.01 | locus YJR075W, strain HOC1, active compounds read low 1.01 | locus YMR307W, strain GAS1, active compounds read low 1.01 | locus YNL153C, strain GIM3, active compounds read low 0.799 | locus YNL175C, strain NOP13, active compounds read low 0.993 | locus YNL197C, strain WHI3, active compounds read low 0.972 | locus YNL224C, strain SQS1, active compounds read low 1.01 | locus YOR083W, strain WHI5 (second series), active compounds read low 1.01
